RGS4 inh – inhibitors of human regulator of G protein signaling 4 | Transcreener GDP fluorescence polarization, RGS4-accelerated GTP hydrolysis | Potency, µM (highest dose often 114 µM), actives largely listed as inhibitors | actives 0.039% (n = 390,000) | AID 504845; further: nearly all actives have a fitted effect of over 75% in size
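MLSMR compounds (23 nl, pin-transferred) preincubated 10 min at room temperature with a 500nM (2x) first reagent, then RGS4 at 900nM (2x) plus Transcreener GDP mix added; fluorescence polarization (620/688 nm) read before and after 90 min at 30 °C.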
GCN5L2 inh – blocks human GCN5L2 histone acetyltransferase; actives 0.21% (n = 390,000); GCN5L2 HAT assay, ThioGlo1 CoA-SH fluorescence; Potency, µM (doses to about 58.9 µM), hits mostly inhibitors
Target sequence (Q92830 whole entry, looked up): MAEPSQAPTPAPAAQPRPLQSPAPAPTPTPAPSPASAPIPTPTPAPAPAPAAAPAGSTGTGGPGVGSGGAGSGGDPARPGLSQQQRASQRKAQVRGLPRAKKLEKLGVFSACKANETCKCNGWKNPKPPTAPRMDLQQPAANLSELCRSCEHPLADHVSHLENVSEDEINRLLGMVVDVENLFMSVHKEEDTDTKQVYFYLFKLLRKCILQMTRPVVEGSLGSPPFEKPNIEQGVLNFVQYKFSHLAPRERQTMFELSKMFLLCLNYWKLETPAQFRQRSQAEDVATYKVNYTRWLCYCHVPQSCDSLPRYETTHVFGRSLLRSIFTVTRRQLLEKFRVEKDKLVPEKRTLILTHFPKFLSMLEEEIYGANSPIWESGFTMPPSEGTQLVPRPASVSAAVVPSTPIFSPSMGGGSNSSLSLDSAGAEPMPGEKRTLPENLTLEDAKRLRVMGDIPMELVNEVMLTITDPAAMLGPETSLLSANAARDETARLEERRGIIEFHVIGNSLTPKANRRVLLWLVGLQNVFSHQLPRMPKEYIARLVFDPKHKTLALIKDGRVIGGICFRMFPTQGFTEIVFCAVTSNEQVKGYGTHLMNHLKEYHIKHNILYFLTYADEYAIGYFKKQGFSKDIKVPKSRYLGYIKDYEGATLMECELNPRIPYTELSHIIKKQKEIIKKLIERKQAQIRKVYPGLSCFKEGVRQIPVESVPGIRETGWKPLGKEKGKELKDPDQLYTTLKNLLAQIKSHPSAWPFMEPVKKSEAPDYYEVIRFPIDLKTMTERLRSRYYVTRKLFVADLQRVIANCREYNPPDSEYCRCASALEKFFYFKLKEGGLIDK
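GCN5L2 (20 nM) in 50mM HEPES pH 7.5, 0.1mM EDTA, 0.01% Tween-20 preincubated 15 min with compounds at room temperature. Reaction started with H3(1-25) 75uM, acetyl-CoA 70uM, ThioGlo1 50uM; CoA-thiol fluorescence (Ex340/Em540) read at 0 and 20 min.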
APE1 inh – blocks human APE1 abasic DNA cleavage; P27695; recombinant APE1, TAMRA/BHQ-2 abasic DNA cleavage fluorescence; Potency, µM (titrated, usually from 65.8 µM), hits mostly inhibitors; actives 0.35% (n = 350,000); further: nearly all actives have a fitted effect of over 55% in size
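APE1 at 0.75 nM preincubated 15 min at room temperature with compound. Reaction then started with 50 nM double-stranded THF-abasic substrate labelled with TAMRA/BHQ-2, and 525/598 nm fluorescence read kinetically. Activity taken as third-minus-first read difference, normalized to DMSO and NSC13755 controls.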
TDP1 inh – inhibitors of human tyrosyl-DNA phosphodiesterase TDP1; actives 0.28% (n = 350,000); Q9NUW8; recombinant TDP1, AlphaScreen DNA substrate cleavage; Potency, µM (top dose mostly 130 µM), usual class: inhibitors; further: nearly all actives have a fitted effect of over 40% in size
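Compounds were preincubated with Tdp1 (1 nM final) for 15 min at room temperature before substrate (15 nM final) started a 5 min reaction; beads (10 ug/ml final) were then added for 10 min before AlphaScreen detection.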
RECQ1 inh-1 – inhibitors of human RECQ1 DNA helicase; Potency, µM (doses to about 57.3 µM), hits mostly inhibitors; actives 0.54% (n = 240,000); RECQ1 DNA unwinding, red fluorescence kinetic read; P46063; further: nearly all actives have a fitted effect of over 30% in size
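RECQ1T1 50 nM; forked duplex (20 bp + 30-nt ss tails) 200 nM, ATP 2 mM final; pH 8.0, 2 mM MgCl2, 2.5 ug/ml poly(dI-dC); 15 min compound preincubation; discontinuous kinetic read over 2 h at RT.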
BLM helicase inh – blocks DNA unwinding by human BLM helicase; P54132; recombinant BLM DNA unwinding, fluorescence dequenching; Potency, µM (highest dose often 56.1 µM), usual class: inhibitors; actives 0.2% (n = 350,000); AID 2528; further: nearly all actives have a fitted effect of over 35% in size
RECQ1 inh conf – confirmation of human RECQ1 helicase inhibitors. shares compounds with RECQ1 inh-1. RECQ1 helicase DNA unwinding, fluorescence. Potency, µM (highest dose often 229 µM), usual class: inhibitors. actives 28% (n = 610); further: nearly all actives have a fitted effect of over 45% in size
ADP FP counter – displaces ADP in a fluorescence polarization counter-screen for RECQ1 hits | shares compounds with RECQ1 inh-1 | actives 27% (n = 530) | Potency, µM (titrated, usually from 228 µM), hits mostly inhibitors | ADP fluorescence polarization displacement counterscreen; further: nearly all actives have a fitted effect of over 45% in size
RECQ1 inh-2 – confirmation of human RECQ1 helicase inhibitors; shares compounds with RECQ1 inh-1; recombinant RECQ1 DNA unwinding, red fluorescence; Potency, µM (highest dose often 119 µM), usual class: inhibitors; actives 15% (n = 1,100); further: nearly all actives have a fitted effect of over 50% in size
Numbers stand for hits; - = inactive; ? = inconclusive; . = no result given; [ ] = another dose, or the depositor's remark. A selection: hits, their analogues and other compounds. The true share with any hit is near 0.87%. The call rests on the fitted dose curve; in most records, active means well fitted curve in the direction sought with a large enough effect; inconclusive means small, poorly fitted or top-dose-only effect, or another doubt; inactive means no such curve, though single readings can be large; an effect the other way counts as inactive or inconclusive.

SMILES	RGS4 inh	GCN5L2 inh	APE1 inh	TDP1 inh	RECQ1 inh-1	BLM helicase inh	RECQ1 inh-2	others
CC(=O)C(C(C)=O)C1(O)C(=O)c2ccccc2C1=O	-	-	?	-	?	?	-
COc1ccc2[nH]c(=O)c(CN(Cc3nnnn3Cc3ccco3)C3CCCCC3)cc2c1	?	-	?	.	?	?	.
COc1cc(-c2nn3c(-c4cc(-c5ccccc5)n[nH]4)nnc3s2)cc(OC)c1OC	-	.	.	-	.	.	.
COCCn1c(C)cc(C(=O)CSc2nnc(-c3cccnc3)n2-c2ccccc2F)c1C	-	-	-	-	3.2µM	-	.	RECQ1 inh conf=?;ADP FP counter=50µM
COc1ccc(OC)c(CCNC(=O)c2nc(-c3ccc(Cl)cc3)n3c2CCCCC3)c1	-	-	.	-	.	-	.
O=C(N/N=C\c1ccc(-c2ccccc2[N+](=O)[O-])o1)C1COc2ccccc2O1 (stereo not drawn)	-	-	-	-	-	-	.
Cc1nc2ccc(N=NC3=C(O)CCCC3=O)cc2s1	-	-	-	-	1µM	-	.	RECQ1 inh conf=-;ADP FP counter=-
CCc1nc(SCC(=O)N2CCN(c3ccccc3)CC2)c2c(=O)n(C)c(=O)n(C)c2n1	.	-	-	.	-	-	.
C=CC[C@@H]1/C=C(\C)C[C@H](C)C[C@H](OC)[C@H]2O[C@@](O)(C(=O)C(=O)N3CCCC[C@H]3C(=O)O[C@H](/C(C)=C/[C@@H]3CC[C@@H](O)[C@H](OC)C3)[C@H](C)[C@@H](O)CC1=O)[C@H](C)C[C@@H]2OC	.	-	-	-	-	-	.
O=C1C2=C(S[C@@H]3O[C@H](CO)[C@@H](O)[C@H](O)[C@H]3O2)C(=O)c2ccccc21	.	.	-	-	-	-	.
CCc1ccc(OCC(=O)NC2CC(C)(C)NC(C)(C)C2)cc1	-	-	-	-	?	-	-
COc1cc(OC)c(NC(=O)N2CCc3c([nH]c4ccccc34)C2c2ccccc2F)cc1Cl (stereo not drawn)	-	-	.	-	.	-	.
CN1/C(=C\C(=S)NC(=O)c2ccccc2Cl)C(C)(C)c2ccccc21	-	-	-	-	25.1µM	-	?
CCOc1ccccc1Nc1nnc(SCC(=O)NC(Cc2c[nH]c3ccccc23)C(=O)O)s1 (stereo not drawn)	-	-	-	-	-	-	.	RECQ1 inh conf=-;ADP FP counter=?
COc1cc(F)c(S(=O)(=O)N2CCN(S(=O)(=O)c3ccc(NC(C)=O)cc3)CC2)c(F)c1	.	.	.	-	.	.	.
O=C(O)CC/C(=C\c1cccc(NC(=O)c2ccccc2Cl)c1)c1nc2ccccc2s1	-	-	?	.	?	-	?
Nc1nc(Cl)nc2c1ncn2[C@@H]1O[C@H](COP(=O)(O)OP(=O)(O)OP(=O)(O)O)[C@H](O)[C@H]1O	.	.	-	.	-	.	.
Cc1ccc(C(c2ccc(C)o2)c2cccc([N+](=O)[O-])c2O)o1	-	-	-	-	?	-	?
C=CC(=O)OCCOCCOC(=O)C=C	.	.	-	-	-	.	.
COc1ccc2c(c1)CC/C(=C\c1ccc(OC)c(Cn3nc(C)cc3C)c1)C2=O	?	-[0.501 µM]	-	.	35µM	-	?
Cc1cccc(N2CCN(S(=O)(=O)c3ccc4c(c3)CCN4C(=O)CCC(=O)O)CC2C)c1 (stereo not drawn)	-	-	-	-	-	-	.	RECQ1 inh conf=?;ADP FP counter=?
CCCCNC(=O)c1onc(CSc2cccc3ccccc23)c1C(=O)O	-	-	-	-	-	-	.	RECQ1 inh conf=?;ADP FP counter=-
O=C1OC2(c3ccc(O)cc3Oc3cc(O)ccc32)c2ccccc21	.	?	28.2µM	-	31.6µM	35.5µM	79.4µM
CNc1ccc(Br)cc(C(=O)/C=C/c2cccc(OC)c2)c1=O	?	-	?	-	28.2µM	-	?
Cc1ccc(OCC(=O)NC2CC(C)(C)NC(C)(C)C2)cc1C	-	-	-	-	-	-	.
SMILES	RGS4 inh	GCN5L2 inh	APE1 inh	TDP1 inh	RECQ1 inh-1	BLM helicase inh	RECQ1 inh-2	others
CCCCC1=CC2=C(c3ccco3)C(=O)C(C)(OC(=O)c3ccc(OC)cc3)C(=O)C2=CN1Cc1ccccc1 (stereo not drawn)	-	-	-[12.4 µM]	-[12.3 µM]	?	-[12.4 µM]	-
COC[C@H]1OC=C[C@@H](OC)[C@@H]1OC	.	.	-	-	-	-	.
Nc1ccc(-c2ncc(-c3ccccc3)o2)cc1	-	-	-	.	.	-	.
CCC(O)c1c(-c2ccccc2)nn(C)c1Cl (stereo not drawn)	-	-	-	-	?	-	.
CN=c1scc(-c2cccs2)n1/N=C/c1ccccc1O	-	-	-	-	-	-	.
COc1ccc([C@@H]2CC(=O)c3c(O)cc(O[C@@H]4O[C@H](CO)[C@@H](O)[C@H](O)[C@H]4OC4O[C@@H](C)[C@H](O)[C@@H](O)[C@H]4O)cc3O2)cc1O (stereo partly drawn)	.	-	-	-	-	-	.
COc1ccc2c(c1)CC/C(=C\c1ccc(OC)c(Cn3cccn3)c1)C2=O	-	-	-	-	-	-	.
CSc1nnc(-c2ccco2)c(-c2ccco2)n1	-[11.4 µM]	?	?	.	?	?	-
O=S(=O)(c1ccccc1)c1nc(NC2CC2)sc1Cl	-	-	-	-	39.8µM	-	-
COc1ccc(C2c3c(nc(CCCc4ccccc4)[nH]c3=O)Oc3ccc4ccccc4c32)cc1OC (stereo not drawn)	.	.	.	-	.	.	.
O=C(CSc1nccn1Cc1ccccc1)NCc1ccco1	-	-	.	-	.	-	.
O=C(N/N=C/c1ccncc1)c1cc2ccccc2o1	-	-	-	-	-	-	.
Cc1c(CCOC(=O)c2ccc(N3CCOCC3)c([N+](=O)[O-])c2)sc[n+]1CC#N	-	-	-	-	?	-	?
O=S(=O)(O)c1cc(O)c(N=Nc2ccc(O)cc2O)c2ccccc12	-	.	.	.	.	.	.
COc1ccc(Sc2ccc(/C=C3\C(=O)NN(c4ccccc4)C3=O)o2)cc1	?	-	-	-	10µM	-	.	RECQ1 inh conf=-
Cc1ccc(S(=O)(=O)N2[C@@H](c3ccc(Br)cc3)C(C(=O)O)=CC[C@H]2c2ccc(Cl)cc2)cc1	-	?	-	-	.	.	.

Source: PubChem
